In PMC5540273 (PLoS ONE, 2017):

Assays:
Conditions in all cases: concentration: 1 μM, replicates: in singlicate; n = 1
[1] = tested on: BMPR1A
[2] = tested on: BMPR1B
[3] = tested on: BMPR2
[4] = tested on: BMX
[5] = tested on: BRAF
[6] = tested on: T1, BRK
T1 construct: gene PTK6

[7] = tested on: BRSK1
[8] = tested on: BRSK2
[9] = tested on: BTK
[10] = tested on: BUB1
[11] = tested on: CAMK1B
[12] = tested on: CAMK1D
[13] = tested on: CAMK1G
[14] = tested on: CAMK1
[15] = tested on: CAMK2A
[16] = tested on: CAMK2B
[17] = tested on: CAMK2D
[18] = tested on: CAMK2G
[19] = tested on: CAMK4
[20] = tested on: CAMKK1
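Further: KINOMEscan kinase panel screen.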

| SMILES | %Inh [1] [%] | %Inh [2] [%] | %Inh [3] [%] | %Inh [4] [%] | %Inh [5] [%] | %Inh [6] [%] | %Inh [7] [%] | %Inh [8] [%] | %Inh [9] [%] | %Inh [10] [%] | %Inh [11] [%] | %Inh [12] [%] | %Inh [13] [%] | %Inh [14] [%] | %Inh [15] [%] | %Inh [16] [%] | %Inh [17] [%] | %Inh [18] [%] | %Inh [19] [%] | %Inh [20] [%] |
| --- | --- | --- | --- | --- | --- | --- | --- | --- | --- | --- | --- | --- | --- | --- | --- | --- | --- | --- | --- | --- |
| COc1ccc(CNC(=O)NC2CCN(c3ccnc(Nc4cc(OC)c(OC)c(OC)c4)n3)C2)cc1 (centres unmarked) [GSK1379748] | 1 | 0 | 0 | 21 | 0 | 3 | 0 | 0 | 32 | 32 | 2 | 15 | 8 | 28 | 0 | 0 | 16 | 17 | 0 | 8 |
| Cc1cccc(-c2nc(C)cc(Nc3ccncc3)n2)n1 [GSK257997] | 14 | 0 | 2 | 27 | 0 | 2 | 0 | 0 | 0 | 9 | 12 | 14 | 99.4 | 10 | 0 | 0 | 94.2 | 12 | 0 | 0 |
| Cc1cccc(-c2nc(Nc3ccncc3)c3ccccc3n2)n1 [GW855857] | 0 | 29 | 0 | 6 | 0 | 13 | 0 | 11 | 0 | 0 | 0 | 3 | 0 | 0 | 6 | 0 | 7 | 0 | 47 | 24 |
| Nc1nc(-c2nccs2)c(-c2ccnc3ccccc23)s1 [GW693542] | 14 | 10 | 9 | 0 | 0 | 3 | 11 | 0 | 0 | 47 | 7 | 27 | 0 | 30 | 0 | 0 | 0 | 13 | 0 | 6 |
| Cn1ccc2ncnc(Oc3cccc(C(=O)Nc4ccccc4)c3)c21 | 5 | 13 | 14 | 0 | 0 | 15 | 0 | 0 | 0 | 8 | 12 | 0 | 17 | 29 | 1 | 0 | 20 | 19 | 0 | 20 |
| Cl.O=C(Nc1cccc(-c2nn3ncccc3c2-c2ccnc(Nc3cccnc3)n2)c1)c1c(F)cccc1F [GSK312879] | 0 | 0 | 0 | 24 | 91.6 | 21 | 8 | 0 | 0 | 7 | 27 | 3 | 0 | 8 | 0 | 0 | 0 | 13 | 0 | 4 |
| O=C(Nc1n[nH]c2nc(-c3nccs3)c(Br)cc12)C1CCCC1 [SB-742609] | 0 | 0 | 13 | 0 | 12 | 26 | 93 | 85 | 0 | 37 | 20 | 1 | 8 | 0 | 0 | 0 | 15 | 11 | 0 | 8 |
| Cc1ccc(NC(=O)Nc2cc(C(C)(C)C)nn2-c2ccccc2)cc1 [GSK1014915] | 0 | 0 | 37 | 14 | 74 | 20 | 100 | 0 | 0 | 21 | 33 | 3 | 0 | 0 | 0 | 0 | 0 | 14 | 0 | 12 |
| CN(C)CCN(C)C(=O)c1cc(-c2ccncc2)c(-c2ccc(Cl)c(O)c2)o1.Cl.Cl [SB-710397] | 0 | 0 | 31 | 0 | 94.5 | 29 | 2 | 0 | 10 | 95.2 | 6 | 13 | 0 | 10 | 0 | 0 | 0 | 1 | 0 | 0 |
| CCn1c(-c2ccccn2)nc2cnccc21 [SB-736398] | 0 | 0 | 21 | 77 | 11 | 14 | 100 | 0 | 7 | 40 | 34 | 0 | 0 | 0 | 0 | 0 | 0 | 0 | 0 | 0 |
